Bioassay records as filed in PubChem BioAssay.
Most compounds without a hit are left out; they make up all but 1.6% or so of the library.
eIF4H FP inh = human eIF4H binding inhibitors, primary screen, translation initiation inhibitor project, biochemical, uHTS, fluorescence polarization; actives 0.94% (n = 290,000); inhibition, % at 35 µM; eIF4H fluorescence polarization binding assay; AID 2012, 2009; Eukaryotic translation initiation factor 4H (Homo sapiens), Q15056;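 also: calls also rest on retests at 20 µM and on dose response follow-up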
PABP FP inh = PABP poly(A) RNA binding inhibitors, primary screen, biochemical, fluorescence polarization, uHTS; actives 1% (n = 290,000); calls only at 35 µM; Polyadenylate-binding protein 1 (Homo sapiens), P11940; AID 2014, 2009;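 also: calls also rest on retests at 20 µM and on dose response follow-up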
PERK inhibitor = block of dimerizer-induced PERK translation repression, primary screen, PERK inhibitor project, CHO PERK-DD cells, SEAP luminescence, HTS; CHO PERK-DD fusion, SEAP luminescence translation reporter; actives 0.17% (n = 220,000); inhibition, % at 5.6 µM; AID 1416, 2008;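 active = inhibition above the mean inhibition of all tested compounds plus 3 SD, set separately per screening campaign, cut at about 2.9% in these data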;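 also: PERK kinase domain activated by AP20187 dimerizer at 100 nM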
Target sequence (Q9NZJ5 whole entry, looked up, the tested form may be a part): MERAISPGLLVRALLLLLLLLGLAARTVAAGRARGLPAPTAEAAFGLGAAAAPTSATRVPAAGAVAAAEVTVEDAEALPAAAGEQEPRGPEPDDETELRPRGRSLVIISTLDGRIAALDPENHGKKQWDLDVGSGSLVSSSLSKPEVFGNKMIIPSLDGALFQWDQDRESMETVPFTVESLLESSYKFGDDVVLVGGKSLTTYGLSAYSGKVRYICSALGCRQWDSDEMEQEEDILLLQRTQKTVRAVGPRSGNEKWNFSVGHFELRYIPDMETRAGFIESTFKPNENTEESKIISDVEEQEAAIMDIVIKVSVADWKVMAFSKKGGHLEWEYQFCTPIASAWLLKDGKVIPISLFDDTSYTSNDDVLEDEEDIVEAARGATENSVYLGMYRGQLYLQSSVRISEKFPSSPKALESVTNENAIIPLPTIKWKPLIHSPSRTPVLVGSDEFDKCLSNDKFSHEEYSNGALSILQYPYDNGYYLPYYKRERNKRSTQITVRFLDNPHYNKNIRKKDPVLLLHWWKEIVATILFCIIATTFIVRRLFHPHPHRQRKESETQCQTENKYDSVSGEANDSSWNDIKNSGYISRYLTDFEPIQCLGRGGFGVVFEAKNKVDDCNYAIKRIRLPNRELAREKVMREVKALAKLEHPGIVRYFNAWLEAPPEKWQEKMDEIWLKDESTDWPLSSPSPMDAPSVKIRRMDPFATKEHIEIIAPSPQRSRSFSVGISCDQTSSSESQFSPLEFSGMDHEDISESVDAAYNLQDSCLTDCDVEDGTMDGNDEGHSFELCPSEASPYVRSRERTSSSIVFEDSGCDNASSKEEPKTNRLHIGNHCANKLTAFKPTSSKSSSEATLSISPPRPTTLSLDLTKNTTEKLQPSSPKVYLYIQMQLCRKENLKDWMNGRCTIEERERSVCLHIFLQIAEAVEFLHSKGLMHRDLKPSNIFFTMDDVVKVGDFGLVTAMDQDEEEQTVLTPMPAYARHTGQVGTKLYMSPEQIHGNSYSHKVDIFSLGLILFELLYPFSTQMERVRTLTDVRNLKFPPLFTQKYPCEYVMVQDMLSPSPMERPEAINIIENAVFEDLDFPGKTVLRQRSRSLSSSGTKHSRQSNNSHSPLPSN
PABP1 MLLE inh = inhibitors of PABP1 MLLE–PAM2 peptide binding, primary screen, biochemical, fluorescence polarization, FITC-PAM2, GST-MLLE. Polyadenylate-binding protein 1 (Homo sapiens), P11940. inhibition, % at 20 µM. actives 0.36% (n = 360,000). AID 588489, 2011; in the data active = inhibition above about 35%, passing the limit was not always enough
eIF4E 4G PPI = eIF4E–eIF4G protein interaction inhibitors, primary screen, biochemical, uHTS, TR-FRET, eIF4GI fragment; AID 782, 2007; actives 0.37% (n = 220,000); inhibition, % at 21.7 µM; TR-FRET eIF4E-eIF4GI(517-606) binding, 2 h;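 active = inhibition above about 30%, limit read from the data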
Numbers stand for hits; – = inactive; ? = inconclusive; · = no result given; + = active, no number; [ ] = dose if it differs, or a comment. Unless noted, no rule for the calls is given here.

SMILES	eIF4H FP inh	PABP FP inh	PERK inhibitor	PABP1 MLLE inh	eIF4E 4G PPI
COc1ccc(NC(=O)CSc2cn[nH]n2)c(OC)c1	–	–	·	–	·
CCOCCCn1c(=N)c(C(N)=S)cc2c(=O)n3cccc(C)c3nc21	86.8	+	–	–	–
COc1cccc(NC(=O)c2ccc(N3C(=O)C4CCC(C)CC4C3=O)cc2)c1 (centres undefined)	–	–	·	–	·
COc1ccccc1N(Cc1cc(=O)[nH]c2ccccc12)C(=O)c1ccccc1	–	–	–	–	58
O=C(Nc1cccc(C(F)(F)F)c1)c1cc2ncc(Br)cn2n1	–	–	–	–	–
Cc1ccc(NC(=O)CN2C(=O)N/C(=C\c3cccn3-c3cccc(C(=O)O)c3)C2=O)cc1	99.0	+	–	–	–
COc1ccc(CCNC(=O)CCC(=O)N2CCOc3ccc(Cl)cc32)cc1OC	–	–	·	–	·
c1ccc(-c2nn3c(Cn4nnc5ccccc54)nnc3s2)nc1	69.7	–	–	–	–
COc1cc(/C=C/C(=O)OCC(=O)Nc2ccc([N+](=O)[O-])cc2)ccc1O	–	–	–	–	–
CCn1c(SCC(=O)Nc2ccccc2OC)nc2ccccc2c1=O	–	–	–	–	69[fluorescence artefact?]
O=C(O)c1ccc(Cl)c(S(=O)(=O)N(Cc2ccccc2)c2ccccc2)c1	–	–	·	–	·
CC(C(=O)N1CCc2ccccc21)n1cnc2c1c(=O)n(C)c(=O)n2C (centres undefined)	·	·	·	–	·
CN1C(=O)SC(Nc2ccccc2C(=O)O)C1=O (centres undefined)	–	–	–	38.4	–
O=C(CN1C(=O)COc2ccc(S(=O)(=O)N3CCOCC3)cc21)NCc1ccccn1	–	–	3.5	–	–
COc1ccc(COC(=O)c2cccc(S(=O)(=O)N3CCCC3)c2)cc1F	–	–	·	–	·
CN(C)c1cc[n+](CC(=O)Nc2ccc(OC(F)F)cc2)cc1	–	–	–	–	–
O=C(CN1C(=O)c2ccccc2S1(=O)=O)Nc1ncc(Cl)cc1Cl	·	·	·	49	·
CCOC(=O)N1CCC(NS(=O)(=O)c2ccc3c(c2)oc(=O)n3C)CC1	66.8	+	–	–	–
O=C(COC(=O)CCc1c[nH]c(=O)[nH]1)Nc1ccccc1	–	–	–	53.1	–
COc1ccc(-c2c(C)nn3c(N)c(C#N)cnc23)cc1OC	–	–	–	–	38
Cn1cccc1/C=C1\SC(=S)N(NC(=O)c2ccccc2)C1=O	?	–	–	–	–
COc1ccccc1NS(=O)(=O)c1cccc(C(=O)NCC2(N3CCCCC3)CCCCC2)c1	·	·	·	–	·
Cn1c(=O)[nH]c2cc(Cl)cnc21	?	?	–	47.1	–
CCCCC(NC(=O)c1ccc(C#N)cc1)C(=O)NCCC (centres undefined)	·	·	·	–	·
Cn1c(=O)oc2cc(S(=O)(=O)Nc3ccc(C(=O)O)cc3)ccc21	·	·	·	–	·
SMILES	eIF4H FP inh	PABP FP inh	PERK inhibitor	PABP1 MLLE inh	eIF4E 4G PPI
O=Cc1cccn1-c1cccc([N+](=O)[O-])c1	–	–	–	–	–
O=C(CSc1n[nH]c(=O)[nH]c1=O)Nc1ccc2c(c1)C(=O)c1ccccc1C2=O	98	+	–	–	–
CN(Cc1cnc2nc(N)nc(N)c2n1)c1ccc(C(=O)NC(CCC(=O)O)C(=O)O)cc1C(F)(F)F (centres undefined)	·	·	·	–	·
Cc1nn(-c2ccc(N3CCOCC3)nn2)c(C)c1CCC(=O)NCc1ccccc1	–	–	·	–	·
Cc1cc(NC(=O)c2noc3c2CCc2ccccc2-3)n(-c2ccccc2)n1	–	–	–	–	76[fluorescence artefact?]
CCCCn1c2ccc(F)cc2c2nnc(SCCN3CCOCC3)nc21	–	–	·	45.1	·
Cn1cccc1/C=C1\SC(=S)N(NC(=O)c2ccccc2O)C1=O	81.6	+	–	–	–
CC(C)(C)c1ccc(CCC2OCC(C[N+]3(C)CCOCC3)O2)cc1 (centres undefined)	–	–	–	–	91.2
CCOC(=O)CCC(NC(=O)CCCCCCCC(=O)NC(CCC(=O)OCC)C(=O)OCC)C(=O)OCC (centres undefined)	–	–	–	–	–
COc1ccc(C(=O)NC2=NCCS2)cc1	–	–	·	–	·
O=C1CC(c2ccccc2)CC(O)=C1C=NCCN1CCNCC1 (centres undefined)	–	–	–	–	–
Cc1c(CCC(=O)NCCCCCC(=O)O)c(=O)oc2cc3occ(-c4ccccc4)c3cc12	72	+	·	–	·
Oc1cccc2cnccc12	–	–	–	–	–
Fc1ccc(NC(=S)N2CCCC(c3ccccc3)=N2)cc1	54	+	–	–	–
CCN(CC)c1ccc(S(=O)(=O)N2CCOCC2)cc1NC(=O)CSC(=S)N1CCCC1	–	–	·	–	·
C#CCN(C[C@H]1[C@H](OC(=O)Nc2c(C)noc2C)[C@H](OC(=O)Nc2c(C)noc2C)C[C@@H](C(=O)OC)[C@H]1C(=O)OC)S(=O)(=O)c1ccc(C)cc1	·	·	·	–	·
O=C(CSc1nnc(-c2ccco2)o1)c1ccc([N+](=O)[O-])cc1	–	–	–	–	92.8
CCCN(C(=O)c1cc2c(s1)CCC2)c1c(N)n(Cc2ccccc2)c(=O)[nH]c1=O	95.7	+	–	–	–
O=C(CSc1nnc(CNC(=O)c2ccccc2)o1)NCc1ccco1	–	–	·	–	·
CCn1c(C)c(C(C)=O)c(N2CCN(C(c3ccccc3)c3ccccc3)CC2)nc1=S	–	–	–	–	–
Cc1nn(CC(=O)NCCc2cccs2)c(=O)c2cc3ccccc3n12	–	–	·	–	·
Cc1cc(C)nc(SCC(=O)O)n1	–	–	–	–	–
Cc1cc(OC(=O)c2ccccc2C(F)(F)F)c([N+](=O)[O-])c(=O)[nH]1	–	–	·	–	·
CC(C)c1ccc(NC(=O)C2Cc3c(-c4ccco4)ccnc3O2)cc1 (centres undefined)	·	·	·	–	·
O=C(CCNc1ccc(Cc2ccncc2)cc1)c1ccc([N+](=O)[O-])cc1	–	–	–	40.4	–
SMILES	eIF4H FP inh	PABP FP inh	PERK inhibitor	PABP1 MLLE inh	eIF4E 4G PPI
CN(C)S(=O)(=O)c1ccc(Cl)c(NC(=O)COC(=O)/C=C/c2ccco2)c1	–	+	–	–	–
O=C1CC(c2ccco2)Sc2nc3ccccc3n21 (centres undefined)	89.0	+	–	–	–
O=C(Nc1cccc2ccccc12)N1CC=CCC1	81.4	+	–	–	–
Cc1ccc([N+](=O)[O-])cc1N=C(c1cccc([N+](=O)[O-])c1)N1CCOCC1	–	–	9.5	–	–
Cc1ccc(-c2nnn(CC(=O)N3CCCCC3)n2)cc1	–	–	·	–	·
O=C(O)c1ccc(Cl)c2c1C1C=CCC1C(c1ccccn1)N2 (centres undefined)	99.7	+	–	·	–
O=c1cc(-c2ccccc2)oc2cc(O)c(O)c(O)c12	·	·	·	–	·
CN(C)CCNCCCNc1c2ccccc2nc2cccc([N+](=O)[O-])c12	·	·	·	52.4	·
